Experiment [1] is described as follows: NCI Yeast Anticancer Drug Screen. Data for the rad50 strain (AID 155).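 Note: 0% = growth of vehicle-only cultures of the same strain.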 The settings on record: S. cerevisiae rad50 strain growth inhibition; at 50.0 µM; active compounds read high. In short, it runs like this: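 Inhibition values express reduced yeast growth in compound-treated cultures relative to vehicle-treated controls.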
Experiment [2] is described as follows: NCI Yeast Anticancer Drug Screen. Data for the mec2-1 strain (AID 157). The settings on record: S. cerevisiae mec2-1 strain, at 50.0 µM, active compounds read high. In short, it runs like this:
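Using mec2-1 yeast: add compound, measure growth, express inhibition versus vehicle-treated cultures.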

Experiment [3] in a line: NCI Yeast Anticancer Drug Screen. Data for the sgs1 mgt1 strain (AID 161).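 Note: 0% = growth of cultures given vehicle only.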 Conditions: S. cerevisiae sgs1 mgt1 strain, at 50.0 µM, active compounds read high. The procedure, abridged:
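Growth of a repair-deficient yeast mutant was monitored after compound treatment and expressed as inhibition relative to vehicle-treated cultures.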

Experiment [4] is described as follows: NCI Yeast Anticancer Drug Screen. Data for the cln2 rad14 strain (AID 165).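 Note: 0% = growth equal to vehicle treated cultures.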 The settings on record: S. cerevisiae cln2 rad14 strain, at 50.0 µM, active compounds read high. In short, it runs like this: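 Yeast strain cln2 rad14, bearing defects in cell cycle control and DNA repair, serves as the test system; values reflect growth inhibition compared with vehicle.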

Experiment [5] can be described thus: NCI Yeast Anticancer Drug Screen. Data for the bub3 strain (AID 167). Conditions: S. cerevisiae bub3 mutant strain, at 50.0 µM, active compounds read high. In short, it runs like this:
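Steps: expose the mutant yeast strain to compound; grow alongside vehicle-treated cultures; measure growth; express inhibition against the vehicle cultures.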

Experiment [6] in a line: NCI Yeast Anticancer Drug Screen. Data for the mlh1 rad18 strain (AID 175). The settings on record: S. cerevisiae mlh1 rad18 strain growth inhibition; at 50.0 µM; active compounds read high. The procedure, abridged:
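Steps: expose repair-defective yeast to compound; measure growth; express inhibition against vehicle-treated controls.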

The values below come from PubChem BioAssay (NCI).

The panel holds about 79,000 compounds, 15% with a hit somewhere; the sample as a whole holds those more often. Values without a mark were called inactive. The source made the active and inactive calls. Cut-off read from the data, not from the text of the source: active = growth inhibition above about 70%; inactive = the rest.

On to `COc1cc(C(=O)N=Nc2c(O)[nH]c3ccc(Br)cc23)cc(OC)c1OC`, for which the growth inhibition is 3.55% in experiment [1]; -16.6% in experiment [2]; -7.1% in experiment [3]; -1.9% in experiment [4]; 2% in experiment [5]; -3.1% in experiment [6].

Regarding `Oc1c2c(c3cccc4cccc1c43)=Nc1ccccc1S2`, the growth inhibition was 0.25% in experiment [1]; 3.2% in experiment [2]; 6.4% in experiment [3]; -23.6% in experiment [4]; 3.3% in experiment [5]; 7.1% in experiment [6].

Regarding `O=C(O)c1cccc(S(=O)(=O)NN2C(=O)CSC2c2ccccc2Cl)c1` (stereo not given), the growth inhibition in experiment [1] is 28.5%; in experiment [2] it was -3.95%; in experiment [3], 2.85%; in experiment [4], 5.9%; in experiment [5], 12.7%; in experiment [6], 28.7%.

Turning to `O=C(O)COc1ccc([N+](=O)[O-])cc1/C=C1/SC(=S)N(c2ccccc2)C1=O`, the growth inhibition was 14.7% in experiment [1]; 10.3% in experiment [2]; 18.9% in experiment [3]; 2.5% in experiment [4]; -1.6% in experiment [5]; 11.2% in experiment [6].

As for `CCOC(=O)c1c(C)c2c(n1C)CC/C(=C/NCCc1ccccc1)C2=O`, the growth inhibition in experiment [1] is 93% (active); in experiment [2], 79% (active); in experiment [3], 86.4% (active); in experiment [4], 29.8%; in experiment [5], 90.5% (active); in experiment [6], 93.3% (active).

Consider `COc1ccccc1/C=C1\CCC(CCN2CCOCC2)C1=O` (stereo not given), for which the growth inhibition in experiment [1] is 44.4%; in experiment [2], 37.7%; in experiment [3] it was 52.5%; in experiment [4] it was 58.6%; in experiment [5], 39.9%; in experiment [6] it was 41.5%.

Consider `O=C(Nc1ccccc1C(=O)N/N=C/c1cccc(O)c1)c1ccccc1`, for which the growth inhibition in experiment [1] is 9.5%; in experiment [2], 24.8%; in experiment [3] it was 12.9%; in experiment [4], -20%; in experiment [5], 34.5%; in experiment [6], 4.55%.

`CCOC(=O)CCc1ccco1`: the growth inhibition in experiment [1] is 3.15%; in experiment [2] it was -5.7%; in experiment [3] it was -4.45%; in experiment [4], 4.15%; in experiment [5], 9.1%; in experiment [6] it was 15.2%.

In the case of `c1ccc(-c2csnn2)cc1`, the growth inhibition is -8.6% in experiment [1]; -12.2% in experiment [2]; -4.05% in experiment [3]; -17.8% in experiment [4]; -13.4% in experiment [5]; -11.8% in experiment [6].

For the compound `COC(=O)NN1C(C)=C(C(=O)OC)C2(C#N)C(C(=O)OC)=C(C)N(NC(=O)OC)C12N` (stereo not given), the growth inhibition in experiment [1] is -14.4%; in experiment [2] it was -26.6%; in experiment [3] it was -56%; in experiment [4], 9.85%; in experiment [5], 10.2%; in experiment [6], -18.4%.

As for `O=c1oc2ncccc2n1Cc1ccc([N+](=O)[O-])cc1`, the growth inhibition in experiment [1] was -14.7%; in experiment [2], -22%; in experiment [3] it was 1.25%; in experiment [4], 20.8%; in experiment [5] it was -1.15%; in experiment [6], 19.6%.

`CCC1=CC(C(O)CC(C)C)C(C)(Cc2ccc(CC)cn2)NC1c1ccccc1` (stereo not given): the growth inhibition in experiment [1] was 24.9%; in experiment [2], 14.8%; in experiment [3], 40.2%; in experiment [4], 11.9%; in experiment [5], 54.1%; in experiment [6], 50.3%.

With `CCOc1cc(/C=N/NC(=O)c2ccccc2NC(=O)c2ccccc2)ccc1OC`, the growth inhibition in experiment [1] is -21.6%; in experiment [2], 2.35%; in experiment [3], 17.8%; in experiment [4], -4.1%; in experiment [5] it was 5.4%; in experiment [6], 5.7%.

With `CC(O)C(c1ccc(N(C)C)cc1)c1ccc(N(C)C)cc1` (stereo not given), the growth inhibition in experiment [1] was -6.25%; in experiment [2], 3.1%; in experiment [3] it was 2.35%; in experiment [4] it was -14.6%; in experiment [5], 6.05%; in experiment [6], 2.45%.

As for `O=[N+]([O-])c1ccc(C=Nc2ccccc2)cc1`, the growth inhibition in experiment [1] is 41.1%; in experiment [2], 24.1%; in experiment [3], 30.9%; in experiment [4] it was 11.9%; in experiment [5], 1%; in experiment [6], 26.4%.

Regarding `N=C(N)c1nc2ccccc2s1`, the growth inhibition in experiment [1] is 6.2%; in experiment [2] it was -13.5%; in experiment [3], 17.4%; in experiment [4], 7.65%; in experiment [5] it was 24%; in experiment [6], 5.3%.

For `O=c1c2ccccc2on1CN1CCN(Cn2oc3ccccc3c2=O)CC1`, the growth inhibition is 3.6% in experiment [1]; -11.1% in experiment [2]; -8% in experiment [3]; -12.9% in experiment [4]; -12.1% in experiment [5]; 5.05% in experiment [6].

Take `COCCOC(=O)Nc1c(Cl)cccc1Cl`: the growth inhibition is 1.45% in experiment [1]; -18.5% in experiment [2]; -8.35% in experiment [3]; 5.3% in experiment [4]; -25.6% in experiment [5]; -8.2% in experiment [6].

`CCC(C)C(=O)OC1C(=O)OC2CC3C(C)=CC(=O)C(O)C3(C)C3C4(O)OCC23C1C(C)C4O` (stereo not given): the growth inhibition in experiment [1] is 90.3% (active); in experiment [2], 93% (active); in experiment [3], 90% (active); in experiment [4] it was 91.3% (active); in experiment [5], 90.6% (active); in experiment [6], 92.1% (active).

Consider `Cc1nc2ccccc2c(=O)n1C`, for which the growth inhibition in experiment [1] was -7.5%; in experiment [2], -17.9%; in experiment [3] it was 10.7%; in experiment [4], 2.35%; in experiment [5], -5.4%; in experiment [6], 3.95%.
